Sampled rows, rich in hits. Any-hit rate of the full collection: about 12%.
SARS PLpro yeast: SARS-CoV PLP inhibition in yeast; S. cerevisiae expressing SARS-CoV PLpro, growth rescue; Potency, µM (highest dose often 32.9 µM), actives largely listed as activators; 330,000 compounds, 0.19% hits; AID 485353; further: nearly all actives have a fitted effect of over 55% in size
Shiga toxin inh: blocks Shiga toxin action in Vero cells | 290,000 compounds, 9.2% hits | Vero cells, Shiga toxin protein synthesis inhibition reporter | inhibition, % at 38.7 µM | AID 2315; in the data active means inhibition mostly above about 28%, no sharp cut-off; inactive means mostly below about 43%
NS1 inh: blocks influenza NS1 protein function; Potency, µM (titrated, usually from 46.1 µM); 270,000 compounds, 0.4% hits; further: actives are rising curves; nearly all actives have a fitted effect of over 50% in size
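S. cerevisiae expressing influenza A NS1, grown in glucose, washed, then diluted 1:100 into pH 6.0 -URA galactose medium with 23 nl compound. Growth recovery read as OD600; NS1-free strain serves as control.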
Cycloheximide cs: affects cycloheximide protein synthesis inhibition readout, counter-screen; cell reporter, cycloheximide protein synthesis inhibition counterscreen; max response, %; 300,000 compounds, 12% hits; AID 2314; in the data active means max response mostly above about 13%, no sharp cut-off; inactive means mostly below about 14%; further: read at 38.3 µM for the half of the compounds with a filed dose
Large screens that a line does not name were inactive. Unless noted, the call rests on the fitted dose curve.

CSc1ccccc1OCc1cc(C(=O)N[C@H]2CCCCNC2=O)no1	Shiga toxin inh 128, Cycloheximide cs 57
CCOC(=O)c1ccc(NC(=S)NNC(C)(C)C)cc1	Shiga toxin inh 83.8, Cycloheximide cs 61.4
CC/C(=N\NC(=O)c1ccc2c(c1)OCO2)C12CC3CC(CC(C3)C1)C2	Shiga toxin inh 57, Cycloheximide cs 26
C/C(=N\NC(=O)COc1ccccc1)c1cccs1	Shiga toxin inh 70, Cycloheximide cs 54
c1ccc2c(c1)cnc1ccccc12	Cycloheximide cs 24.1
CCOc1ccc(N=c2scc(-c3ccc(OC)cc3)n2CCO)cc1	Cycloheximide cs 16
CC(=O)c1sc2nsc(SCCN3CCCCC3)c2c1N	Cycloheximide cs 28.8
C(#CC1CCCC1)c1ccc2c(c1)COc1c3ccccc3nn1-2	Shiga toxin inh 91, Cycloheximide cs 14
CC(C)NC(=O)NC(=O)COC(=O)c1ccc(S(=O)(=O)NCc2ccco2)cc1	none (no result: Shiga toxin inh, NS1 inh, Cycloheximide cs)
Cc1ccc(Nc2nc(C)cc(C)c2C(N)=O)c(C)c1	none
Cc1ccc(CCNC(=O)C2CCN(S(=O)(=O)c3ccc4c(c3)NC(=O)C(C)S4)CC2)cc1 (stereo not drawn)	none
Oc1ccccc1/C=N/NC1=NCCCCC1	Shiga toxin inh 95, Cycloheximide cs 34
COC(=O)c1ccc(C2=NOC(C)(c3sc(-c4ccc(Cl)cc4)nc3C)C2)cc1 (stereo not drawn)	none
O=C(CCC(=O)Nc1ccccc1)NNS(=O)(=O)c1ccccc1[N+](=O)[O-]	none (no result: NS1 inh)
CCOC(=O)c1c(C)[nH]c(C(=O)COC(=O)CNC(=O)C2CCCCC2)c1C	Shiga toxin inh 145.9, Cycloheximide cs 34.4
CCOC(=O)C1(Cc2ccccc2C)CCCN(S(=O)(=O)c2cccnc2)C1 (stereo not drawn)	none
COc1ccc(C(=O)NC(C(=O)OCC(=O)Nc2sccc2C(N)=O)C(C)C)cc1 (stereo not drawn)	none (no result: Shiga toxin inh, NS1 inh, Cycloheximide cs)
CC1CCN(C(=O)/C(=C\c2cccs2)NC(=O)c2ccccc2)CC1	none
CCc1ccc(NC(=O)c2cc(-c3cccs3)on2)cc1	Shiga toxin inh 100.0, Cycloheximide cs 38.4 (no result: NS1 inh)
CCOc1ccc(CCNC(=O)CSCC(=O)Nc2ccc(OC)cc2)cc1OCC	none (no result: Shiga toxin inh, NS1 inh, Cycloheximide cs)
N/C(=N\OC(=O)c1ccc(F)cc1)c1nonc1N	Shiga toxin inh 71.4, Cycloheximide cs 48.0
CCC(=O)Nc1cccc(NC(=O)c2ccc3c(c2)OCO3)c1	Shiga toxin inh 61, Cycloheximide cs 19
CSC1=NCCN1CCOc1ccccc1	none (no result: NS1 inh)
O=C(Cc1ccccc1)NCC(=O)OCC(=O)c1ccc(Cl)c([N+](=O)[O-])c1	none
O=C1NC(=O)/C(=C\c2ccsc2)N1	none (no result: NS1 inh)
Cc1ccc(NC(=O)c2cc(-c3cccs3)on2)cc1C	Shiga toxin inh 169.6, Cycloheximide cs 56.9 (no result: NS1 inh)
N=c1oc2cc(O)ccc2cc1C(=O)Nc1nc2ccccc2s1	Cycloheximide cs 64
CCc1nnc(NC(=O)CSc2nc(C)cs2)s1	NS1 inh inconclusive
Cc1nc(/N=C\N(C)C)sc1C(=O)Nc1ccccc1	Shiga toxin inh 51
CCOC(=O)c1c(NC(=O)COC(=O)c2cc(OC)c(OC)cc2[N+](=O)[O-])sc(C)c1C	none
Cc1nc(SCC(=O)Nc2nc3ccccc3s2)c(C#N)c(C)c1C	Cycloheximide cs 29
N#Cc1ccccc1NC(=O)Nc1cccc(Cl)c1	none (no result: SARS PLpro yeast)
Cc1cccc(OCCn2c(=S)[nH]c3ccccc32)c1	Cycloheximide cs 13
Cc1c(C)c2ccc(OC3CCCCC3=O)cc2oc1=O (stereo not drawn)	Cycloheximide cs 24
COc1ccccc1-c1ccc(NC2CCCC2)nn1	Shiga toxin inh 55, Cycloheximide cs 24
COc1ccc(N/C=C/C(=O)C(F)(F)F)cc1	none
Oc1ccc(CN2CCCCC2)c2cccnc12	none
COc1ccccc1C(=O)COC(=O)c1cc(=O)[nH]c2ccccc12	none (no result: Shiga toxin inh, NS1 inh, Cycloheximide cs)
Cc1cc(C)c(C)c(OCC(=O)O/N=C(\N)c2ccncc2)c1	none
Cc1ccc(N2C(=O)/C(=C/c3cccnc3)SC2=S)cc1	none
Cc1ccc2[nH]c(C(=O)O)c(-c3ccccc3)c2c1	none
CCC1(c2ccccc2)NC(=O)N(CC(=O)N(C)CC(=O)Nc2cccc(F)c2)C1=O (stereo not drawn)	none
CC(C)c1cc(N2CCC(=O)NC2=O)cc(C(=O)O)c1O	none
CSC1=NS(=O)(=O)c2c(C)nn(C)c2S1	none
CCN(CC)S(=O)(=O)c1cccc(NC(=O)CCNC(=O)c2ccc([N+](=O)[O-])cc2)c1	Shiga toxin inh 48.3, Cycloheximide cs 13.8
O=C(Nc1ccccc1-c1nc2ccccc2[nH]1)c1sc2ccccc2c1Cl	none
CCN(CC)S(=O)(=O)c1ccc(/C=C/C(=O)Nc2cccc(F)c2)cc1	Cycloheximide cs 33.3
Cc1ccc(NC(=O)c2sc(N)nc2C)cc1	Shiga toxin inh 54, Cycloheximide cs 37
Cc1cc(/C=C2/SC(=O)N(CC(=O)N3CCOCC3)C2=O)c(C)n1-c1ccccc1F	Shiga toxin inh 46.8, Cycloheximide cs 22.1
CSc1ncc(CN2CCCCC2C(=O)Nc2ccc(Oc3ccccc3)nc2)cn1 (stereo not drawn)	none
CC(=O)Nc1ccc(C(=O)COC(=O)CN2C(=O)NC3(CCCCC3C)C2=O)cc1 (stereo not drawn)	none (no result: Shiga toxin inh, NS1 inh, Cycloheximide cs)
O=C(NCCCl)Nc1cccnc1Cl	Cycloheximide cs 12
COc1ccc(CN2CCN(C(=O)CCC(=O)Nc3nnc(C4CCCCC4)s3)CC2)cc1F	none
O=C(Nc1ccccc1F)c1cccc(C(=O)Nc2ccccc2F)c1	none
CC(CCc1ccccc1)NC(=O)CCC(=O)N1CCC(C(N)=O)CC1 (stereo not drawn)	none
Cc1nc2c(-c3ccc(Cl)cc3)cnn2c2c1CCC2	Shiga toxin inh 68, Cycloheximide cs 35 (no result: NS1 inh)
O=C(NNC(=O)c1cccs1)c1ccc(Br)cc1	Cycloheximide cs 18
CCOC(=O)[C@@H]1[C@H]2COc3cc(OC)ccc3[C@@H]2N2C(=O)N(c3ccc(Cl)cc3)C(=O)[C@@]12C	Shiga toxin inh 29, Cycloheximide cs 16 (no result: SARS PLpro yeast)
CCc1ccc(O)c(N=Cc2ccccc2O)c1	Shiga toxin inh 71.0, Cycloheximide cs 14.8
COC(=O)c1cc(-c2ccc(Br)cc2)on1	none
CN(C)CCCN=c1cc(-c2ccccc2)oc2ccc(Cl)cc12	Cycloheximide cs 13.6 (no result: NS1 inh)
Nc1nonc1-n1nnc(C(=O)N/N=C/c2ccccc2Cl)c1COc1ccc(F)cc1	none
COc1ccc(C(=O)N2CCCN(C)CC2)cc1S(=O)(=O)N1CCCc2ccccc21	Shiga toxin inh 51, Cycloheximide cs 26
Nc1nonc1-n1nnc(C(=O)N/N=C/c2c(Cl)cccc2Cl)c1CSC1=NCCS1	none
COc1ccccc1C(NC(C)=O)c1cc(Cl)c2cccnc2c1O (stereo not drawn)	none
CN(C)S(=O)(=O)c1cccc(NC(=S)N/N=C/C2CC=CCC2)c1 (stereo not drawn)	none
CCN(CC)S(=O)(=O)c1ccc(C2=NOC3(C2)N(C)c2ccccc2C3(C)C)cc1 (stereo not drawn)	none
O=C1C(C=NCCCN2CCOCC2)=C(O)c2ccccc21	Shiga toxin inh 59.5, Cycloheximide cs 27.5
O=C(CSc1nnc(SCC(=O)c2ccco2)s1)c1ccco1	none
CCOC(=O)CSc1nc(N)c(C#N)cc1C#N	Shiga toxin inh 42
